A short description of assay [1]: qHTS assay to identify small molecule agonists of the peroxisome proliferator-activated receptor delta (PPARd) signaling pathway - cell viability counter screen (AID 743211). Further: nearly all actives have a fitted effect of over 55% in size. In a few lines: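 Viability was measured as CellTiter-Glo luminescence (30 min, room temperature) in the same wells as the beta-lactamase readout. GeneBLAzer PPARd UAS-bla HEK293H cells received compound after 5 h plating and were incubated 17 h at 37 C.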
On the technique in general: In qHTS, concentration-response curves come from the screen itself.

Assay [2] deals with Bile acid receptor (Homo sapiens) (UniProt Q96RI1). Briefly: qHTS assay to identify small molecule agonists of the farnesoid-X-receptor (FXR) signaling pathway (AID 743220; active means well fitted activation curve with a large enough effect in the signal ratio in the repeat runs, not every such curve was filed as active; the % refers to the signal ratio). The essentials: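 FXR-UAS-bla HEK 293T cells carrying a UAS-driven beta-lactamase reporter were plated for 5 h at 37C/5% CO2, then exposed to DMSO-dissolved Tox21 10K compounds for 16 h at 37C. A LiveBLAzer B/G FRET substrate was loaded for 2 h at room temperature before fluorescence reading.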

The nature of assay [3]: qHTS assay to identify small molecule antagonists of the farnesoid-X-receptor (FXR) signaling pathway - cell viability counter screen (AID 743221; active means well fitted cell-killing curve with a large enough effect in the repeat runs, not every such curve was filed as active; further: nearly all actives have a fitted effect of over 50% in size; further: potency means the concentration at half of the fitted maximal effect). In a few lines: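 Cytotoxicity counter screen run in the FXR-bla reporter wells: HEK 293T cells exposed to compound with 50 uM (final) chenodeoxycholic acid for 16 h, 37 C, then viability measured by CellTiter-Glo luminescence after 30 min, room temperature.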

In assay [4] the target is Vitamin D3 receptor (Homo sapiens) (UniProt P11473). Briefly: qHTS assay to identify small molecule agonists of the vitamin D receptor (VDR) signaling pathway (AID 743222; calls by dose curve). In a few lines:
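Using LiveBLAzer B/G FRET detection, agonism was scored in VDR-bla cells exposed overnight (16 h, 37C) to DMSO-dissolved compounds; substrate incubation was 2 h at room temperature.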

A short description of assay [5]: qHTS assay to identify small molecule agonists of the farnesoid-X-receptor (FXR) signaling pathway - cell viability counter screen (AID 743218). Further: nearly all actives have a fitted effect of over 45% in size. Further: potency means the concentration at half of the fitted maximal effect. The essentials:
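Same-well cytotoxicity check on FXR-UAS-bla HEK 293T cells: 5 h attachment, 16 h compound at 37 C, CellTiter-Glo luminescence read at room temperature after 30 min.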

The nature of assay [6]: qHTS assay to identify small molecule antagonists of the peroxisome proliferator-activated receptor delta (PPARd) signaling pathway - cell viability counter screen (AID 743213). Further: nearly all actives have a fitted effect of over 50% in size. Further: potency means the concentration at half of the fitted maximal effect. The essentials:
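PPARd-bla HEK293H cells (3000/well) got compound plus 300 nM L165041 agonist for 17 h at 37 C. Viability in the same wells came from CellTiter-Glo luminescence after 30 min at room temperature.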

In assay [7] the target is Peroxisome proliferator-activated receptor delta (Homo sapiens) (UniProt Q03181). Briefly: qHTS assay to identify small molecule antagonists of the peroxisome proliferator-activated receptor delta (PPARd) signaling pathway (AID 743215; active means well fitted inhibition curve with a large enough effect in the signal ratio in the repeat runs, not every such curve was filed as active; the % refers to the signal ratio;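 further: cells stimulated with agonist L165041 at 300 nM final during compound exposure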; further: potency means the concentration at half of the fitted maximal effect). In a few lines: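 Screen format: qHTS, antagonist mode. HEK293H PPARd-bla cells received compound and 300 nM L165041 (final), 17 h, 37 C. Beta-lactamase detected via FRET substrate fluorescence, 2 h, room temperature.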

Assay [8] has as its target Vitamin D3 receptor (Homo sapiens) (UniProt P11473). Briefly: qHTS assay to identify small molecule antagonists of the vitamin D receptor (VDR) signaling pathway (AID 743223; active means well fitted inhibition curve with a large enough effect in the signal ratio in the repeat runs, not every such curve was filed as active; the % refers to the signal ratio; further: potency means the concentration at half of the fitted maximal effect). The essentials: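 Antagonist mode: compound added to VDR-bla cells alongside agonist 1alpha,25-dihydroxyvitamin D3 (3 nM final), incubation 16 h at 37C. Read-out is LiveBLAzer FRET fluorescence, 2 h at room temperature.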

Assay [9] has as its target Peroxisome proliferator-activated receptor delta (Homo sapiens) (UniProt Q03181). Briefly: qHTS assay to identify small molecule agonists of the peroxisome proliferator-activated receptor delta (PPARd) signaling pathway (AID 743212; calls by dose curve; further: potency means the concentration at half of the fitted maximal effect). In a few lines: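 Steps: seed PPARd-bla HEK293H cells; incubate 5 h, 37 C, 5% CO2; add compounds in DMSO; incubate, 37 C; add LiveBLAzer B/G FRET substrate; hold 2 h at room temperature; measure fluorescence.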

Each structure is given as a SMILES string. Several values for one entry are separate records, joined by “and”; a condition that tells them apart may be missing. Equal values may be shown once. Records with an inconclusive call do not appear. Activity calls are given as the source filed them. Unless noted, the call rests on the fitted dose curve; in most records, active means well fitted curve in the direction sought with a large enough effect in the repeat runs; inconclusive means weak or mixed curves; inactive means no such curve, though single readings can be large; an effect the other way counts as inactive or inconclusive.
On the % scale 0 is the no-effect control and ±100 the full control effect.

Chain of Bile acid receptor (Homo sapiens) (Q96RI1 whole entry, looked up): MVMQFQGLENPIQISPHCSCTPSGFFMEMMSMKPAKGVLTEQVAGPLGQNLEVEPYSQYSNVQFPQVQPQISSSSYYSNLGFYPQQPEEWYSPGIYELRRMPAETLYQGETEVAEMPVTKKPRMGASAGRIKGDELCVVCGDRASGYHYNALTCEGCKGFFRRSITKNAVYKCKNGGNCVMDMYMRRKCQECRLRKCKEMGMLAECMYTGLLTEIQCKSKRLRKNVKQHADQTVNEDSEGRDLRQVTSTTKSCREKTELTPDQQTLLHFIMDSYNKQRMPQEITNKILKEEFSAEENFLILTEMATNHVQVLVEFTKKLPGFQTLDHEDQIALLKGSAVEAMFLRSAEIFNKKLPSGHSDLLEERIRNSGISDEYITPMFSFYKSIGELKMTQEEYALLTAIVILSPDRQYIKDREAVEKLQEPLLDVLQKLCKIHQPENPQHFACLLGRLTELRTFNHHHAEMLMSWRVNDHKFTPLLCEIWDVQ
Chain of Vitamin D3 receptor (Homo sapiens) (P11473 whole entry, looked up): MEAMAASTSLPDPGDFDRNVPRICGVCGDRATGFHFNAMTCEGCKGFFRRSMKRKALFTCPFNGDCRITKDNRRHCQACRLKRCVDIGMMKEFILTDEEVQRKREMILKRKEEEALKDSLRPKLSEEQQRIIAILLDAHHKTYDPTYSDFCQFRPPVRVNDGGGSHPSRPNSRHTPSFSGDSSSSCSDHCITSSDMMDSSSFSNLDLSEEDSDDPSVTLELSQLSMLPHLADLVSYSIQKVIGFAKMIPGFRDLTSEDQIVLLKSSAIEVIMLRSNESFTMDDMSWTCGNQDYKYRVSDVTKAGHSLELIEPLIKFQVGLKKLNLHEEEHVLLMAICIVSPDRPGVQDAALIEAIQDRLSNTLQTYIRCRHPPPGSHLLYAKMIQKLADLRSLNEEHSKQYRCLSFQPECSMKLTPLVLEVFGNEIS
Chain of Peroxisome proliferator-activated receptor delta (Homo sapiens) (Q03181 whole entry, looked up): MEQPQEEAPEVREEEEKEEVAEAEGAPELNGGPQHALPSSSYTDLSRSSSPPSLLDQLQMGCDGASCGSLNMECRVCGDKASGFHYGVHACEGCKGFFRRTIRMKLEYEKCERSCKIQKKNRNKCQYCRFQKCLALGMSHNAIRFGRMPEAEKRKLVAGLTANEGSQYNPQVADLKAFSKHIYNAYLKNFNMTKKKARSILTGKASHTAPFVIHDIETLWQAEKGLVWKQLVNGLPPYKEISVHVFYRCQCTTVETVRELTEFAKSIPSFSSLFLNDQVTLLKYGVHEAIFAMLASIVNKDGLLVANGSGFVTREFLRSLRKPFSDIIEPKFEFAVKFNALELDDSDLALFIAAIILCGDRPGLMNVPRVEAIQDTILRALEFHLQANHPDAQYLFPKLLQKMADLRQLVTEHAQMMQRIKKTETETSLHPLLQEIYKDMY

In the case of `N/C(=N\N=C\c1ccc(Cl)cc1)N/N=C/c1ccc(Cl)cc1`, the Potency result in [1], in [2], in assay [3] and in [4] was “inactive” in each case.
For the compound `Fc1ccc(C(c2ccc(F)cc2)N2CCN(C/C=C/c3ccccc3)CC2)cc1`, the Potency result in assay [5] and in assay [2] was “inactive” in each case.
`Cc1c(C)c2c(c(C)c1O)CCC(C)(COc1ccc(CC3SC(=O)NC3=O)cc1)O2` (stereo not drawn): the Potency entry in [6], in assay [7], in [5], in assay [3] and in [8] was “inactive” in each case.
In the case of `N=C1N=C(N)c2ccccc21`, the Potency entry in assay [6], in [5], in assay [3], in assay [4] and in assay [8] was “inactive” each time.
`C[C@@H]1C[C@H]2[C@@H]3CCC4=CC(=O)C=C[C@]4(C)[C@@]3(Cl)[C@@H](O)C[C@]2(C)[C@@]1(OC(=O)c1ccco1)C(=O)CCl`: the Potency result in [7], in assay [3] and in assay [4] was “inactive” in each case.
On to `Oc1c(Cl)cc(Cl)c2cccnc12`, for which the Potency entry in assay [3] was “inactive”.
Take `O=C(N/N=C/c1ccccc1O)c1ccncc1`: the Potency is 2.11 µM (active) in assay [7] and 19 µM (active) in assay [8]. The Potency result in [5], in [2] and in [3] was “inactive” in each case.
For the compound `CC(C)OC(=O)c1cc2c(OCC(O)CNC(C)(C)C)cccc2[nH]1` (stereo not drawn), the Potency entry in assay [6], in [7], in [5] and in assay [4] was “inactive” in each case.
As for `NC(=NCCCCCCN=C(N)/N=C(\N)Nc1ccc(Cl)cc1)/N=C(\N)Nc1ccc(Cl)cc1`, the Potency in assay [6] was 19.8 µM (active) [middle of 4 runs]; in assay [3], 19.4 µM (active) and 43.4 µM (active).
For `NNc1nc(-c2ccccc2)cs1`, the Potency result in [7] and in [8] was “inactive” each time. The Potency in assay [5] was 2.52 µM (active).
On to `N=C1N=C(N)c2cc3ccccc3cc21`, for which the results for the Potency in assay [5] and in assay [3] were 44.8 µM (active) and 54.9 µM (active), respectively.
For the compound `CCCCCCC[N+](CC)(CC)CCCCc1ccc(Cl)cc1`, the Potency result in assay [6], in [5], in [3] and in [8] was “inactive” throughout.
Take `CN(C)c1ccc(C2(c3ccc(N(C)C)cc3)OC(=O)c3cc(N(C)C)ccc32)cc1`: the Potency result in assay [6], in [5], in assay [3] and in assay [8] was “inactive” each time.
In the case of `CC(C)(C)c1ccc(C(=O)CCCN2CCC(OC(c3ccccc3)c3ccccc3)CC2)cc1`, the Potency in assay [6] is 16.8 µM (active); in assay [5] it was 26.6 µM (active). In addition, the Potency entry in assay [2] is “inactive”.
On to `N=C1C=CC(=C(c2ccc(N)cc2)c2ccc(N)cc2)C=C1`, for which the Potency entry in [9] and in assay [3] was “inactive” in each case.
Regarding `C/C=C1/C(=O)C[C@H]2[C@@H]3CCC4=CC(=O)CC[C@]4(C)[C@H]3CC[C@]12C`, the Potency entry in assay [6], in assay [5] and in assay [3] was “inactive” throughout.
As for `NNc1nc(-c2ccc([N+](=O)[O-])cc2)cs1`, the Potency entry in assay [3] and in [8] was “inactive” in each case.
Turning to `CC(C)CCCCCCCCCCCCCCC(=O)O`, the Potency result in [7], in assay [5] and in assay [3] was “inactive” each time.
Turning to `Cc1[nH]cnc1C[C@H]1CCc2c(C)c3ccccc3n2C1=O`, the Potency result in [7], in [3] and in [4] was “inactive” throughout.
`O=[N+]([O-])c1cc(Cl)c(Cl)c(Cl)c1Cl`: the Potency result in [6], in assay [5], in [2] and in assay [3] was “inactive” each time.
As to `CCC(Cl)C(Cl)C(Cl)CC(Cl)C(Cl)C(C)Cl` (stereo not drawn), the Potency result in assay [2], in [4] and in assay [8] was “inactive” in each case.
Take `COc1c(C)c2c(c(O)c1C/C=C(\C)CCC(=O)O)C(=O)OC2`: the Potency entry in assay [2] and in assay [4] was “inactive” throughout.
On to `COc1ccc(-c2ccc3cc(C(=O)O)ccc3c2)cc1C12CC3CC(CC(C3)C1)C2`, for which the Potency in assay [5] is 7.5 µM (active). Besides, the Potency result in assay [8] was “inactive”.
`O=C(Nc1ccc(Oc2ccc(Cl)cc2)c(Cl)c1)c1cc(I)cc(I)c1O`: the Potency entry in [2], in assay [4] and in [8] was “inactive” each time.
As for `OCCN(CCO)c1nc(N2CCCCC2)c2nc(N(CCO)CCO)nc(N3CCCCC3)c2n1`, the Potency entry in assay [5] and in [3] was “inactive” each time.
`Cc1ccc(-n2nc(C(C)(C)C)cc2NC(=O)Nc2ccc(OCCN3CCOCC3)c3ccccc23)cc1`: in assay [2], the Potency result is “inactive”.
For `CN(C/C=C/C#CC(C)(C)C)Cc1cccc2ccccc12`, the Potency entry in assay [6], in assay [2], in [4] and in assay [8] was “inactive” each time.
On to `O=c1c(-c2ccccc2)c1-c1ccccc1`, for which the Potency was 9.44 µM (active) in assay [5] and 13.3 µM (active) in assay [3]. The Potency result in [2] is “inactive”.
For the compound `O=C(NOCC1CC1)c1ccc(F)c(F)c1Nc1ccc(I)cc1Cl`, the Potency result in assay [5], in assay [3], in [4] and in assay [8] was “inactive” in each case.
Turning to `CSc1ccc(/C=C2/C(C)=C(CC(=O)O)c3cc(F)ccc32)cc1`, the Potency result in assay [6], in assay [2] and in assay [3] was “inactive” each time.
In the case of `CCCCCOc1ccccc1/C(=C\SC)n1ccnc1`, the Potency entry in [6] is “inactive”.
For `CCCCC(CC)COC(=O)c1ccccc1C(=O)O` (stereo not drawn), the Potency in assay [9] was 49.9 µM (active). The Potency entry in assay [3] was “inactive”.
Turning to `CCCC/C=C/CCCCO`, the Potency entry in [6], in assay [3] and in [4] was “inactive” in each case.
Take `Nc1cc(C(F)(F)F)ccc1S`: the Potency result in assay [5], in [3] and in assay [4] was “inactive” in each case.
With `CCOc1ccc2nc3cc(N)ccc3c(N)c2c1`, the Potency entry in assay [6], in assay [7] and in [5] was “inactive” in each case.
As to `OCc1c[nH]c2ccccc12`, the Potency entry in assay [3] is “inactive”.
Turning to `O=C(OC[C@H]1O[C@@H](OC(=O)c2cc(O)c(O)c(OC(=O)c3cc(O)c(O)c(O)c3)c2)[C@H](OC(=O)c2cc(O)c(O)c(OC(=O)c3cc(O)c(O)c(O)c3)c2)[C@@H](OC(=O)c2cc(O)c(O)c(OC(=O)c3cc(O)c(O)c(O)c3)c2)[C@@H]1OC(=O)c1cc(O)c(O)c(OC(=O)c2cc(O)c(O)c(O)c2)c1)c1cc(O)c(O)c(OC(=O)c2cc(O)c(O)c(O)c2)c1`, the Potency in [6] is 13.2 µM (active). Besides, the Potency entry in [5], in assay [3] and in [4] was “inactive” each time.

Values taken from PubChem BioAssay (Tox21).
